Most compounds without a hit are left out; they make up all but 2.8% or so of the library.
Shn3 3UTR inh = reduction of Shn3 3'UTR firefly luciferase signal, primary screen, Schnurri-3 inhibitor project, cell-based, Clone20 osteoblasts, set 2; Clone20 osteoblast Shn3 3'UTR firefly luciferase, 24 h; inhibition, % at 12.5 µM; 0.52% of 360,000 active; AID 588674, 2011;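 active = mean inhibition of at least 75% with every replicate also reaching 75%; inconclusive = mean inhibition at least 75% but some replicate below; inactive = mean inhibition below 75%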;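 note: 0% = median of neutral control wells and 100% = pilot-screen positive control compound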
HIF-2a block = HIF-2a reporter inhibitors, primary screen, luminescence, 786-0 RCC cells; 0.72% of 360,000 active; AID 624352, 2012; 786-0 RCC cells HIF-2a reporter, luciferase luminescence, overnight; inhibition, % at 18.8 µM;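 active = inhibition of the luminescence signal of 40% or more relative to plate controls, in a single-dose primary screen at 18.75 µM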
LMP1 NFkB inh = EBV LMP1-driven NF-kappaB luciferase reporter inhibitors, primary screen, cell-based, luminescence, single point; inhibition, % at 12.5 µM; LMP1-induced NF-kappaB luciferase reporter cells; AID 504558, 2011; 0.69% of 350,000 active; in the data active = inhibition above about 41%; inconclusive = no clear call, values can overlap the other calls;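 note: 0% = neutral control wells and 100% = reference inhibitor control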
Peg3 prom inh = Peg3 promoter-driven luciferase inhibitors, primary screen, cell-based, HeLa, luciferase luminescence. inhibition, % at 20 µM. HeLa PEG-Prom luciferase reporter, overnight. 1.7% of 360,000 active;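 active = inhibition of at least 50% at 20 µM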
PAX8 inh HTS = inhibitors of PAX8-driven TPO luciferase reporter, primary screen, RMG-I cells, single concentration | inhibition, % at 12.6 µM | SteadyGlo, 24 h | 1.2% of 360,000 active;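 active = mean replicate inhibition at least 60% with every replicate also reaching 60%; inconclusive = only one of the two criteria is met; inactive = mean below 60% and not all replicates reaching 60%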;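 note: luciferase light reporting Pax8 driven TPO promoter activity; plate controls were median of neutral control wells for no effect and mitoxantrone controls for full effect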
TRPM1 prom inh = inhibitors of MITF-dependent TRPM1 promoter reporter, primary screen, cell-based, SK-MEL-5, single point, luciferase | 0.83% of 330,000 active | inhibition, % at 12.5 µM | AID 488899, 2010 | SK-MEL-5 TRPM1 promoter luciferase, 24 h;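 active = mean inhibition across replicates of 60% or more, whatever share of single replicates reaches that level; inconclusive = some that reach 60%, reason not given; inactive = mean inhibition across replicates below 60%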
Numbers without * were called inactive; ? = inconclusive; nt = not tested or not shown.

SMILES	Shn3 3UTR inh	HIF-2a block	LMP1 NFkB inh	Peg3 prom inh	PAX8 inh HTS	TRPM1 prom inh
COc1ccc(-c2cnc3c(c2)C(=O)N([C@H](C)CO)C[C@@H](C)[C@@H](CN(C)C(=O)Cc2ccncc2)O3)cc1	nt	nt	nt	nt	-4.1	nt
Cc1cc(C)n(-c2nc(NCC(C)O)c3c4c(sc3n2)COC(C)(C)C4)n1 (centres undefined)	10.3	-57.1	-5.9	-21.9	nt	-16.3
CC1=CC(=O)c2ccccc2C1=O	3.4	5.7	11.3	17.0	2.4	42.7
Cc1cc(C)nc(NC(N)=NCCc2ccccc2)n1	27.0	37.4	29.9	34.8	50.6	65.4*
C[C@@H]1CCCCO[C@H](CN(C)Cc2ccncc2)[C@@H](C)CN([C@H](C)CO)C(=O)c2cc(NC(=O)Nc3ccccc3)ccc2O1	nt	nt	nt	nt	-1.5	nt
C=CCn1c(=N)n(CC(O)COc2ccccc2OC)c2ccccc21 (centres undefined)	25.5	10.2	-3.6	12.3	5.9	nt
CC=Cc1ccc2n(c1=O)C[C@@H]1[C@@H](CO)[C@H](C(=O)N3CCN(C)CC3)N(Cc3ccccc3F)[C@H]21 (mixture of isomers)	nt	nt	nt	nt	-6.7	nt
CC(C)CC#Cc1ccc2c(c1)O[C@@H](CN(C)Cc1ccncc1)[C@H](C)CN([C@@H](C)CO)S2(=O)=O	nt	nt	nt	nt	87.3*	nt
C[C@@H]1CCCCO[C@@H](CN(C)Cc2ccc(Cl)c(Cl)c2)[C@@H](C)CN([C@@H](C)CO)C(=O)c2cc(NS(=O)(=O)c3cn(C)cn3)ccc2O1	nt	nt	nt	nt	-25.7	nt
CC(C)NC(=O)N(C)C[C@H]1OCCCC[C@H](C)Oc2ccc(NS(=O)(=O)c3ccc(F)cc3)cc2C(=O)N([C@@H](C)CO)C[C@H]1C	nt	nt	nt	nt	-40.6	nt
CCN1C(=O)[C@@H]2[C@@H](c3ccc(-c4ccc(Cl)c(Cl)c4)c(OC)c3)N3CCC[C@@]3(C(=O)OC)[C@@H]2C1=O	31.1	25.9	5.3	43.1	70.1*	5.9
O=C1NC[C@H](c2ccccc2)OC(=O)[C@@H](Cc2ccc(F)cc2)CC/C=C/C[C@@H]1CC(=O)N(CCO)Cc1ccccc1	2.1	21.7	3.7	34.6	21.6	10.9
Cc1noc(C)c1NC(=O)N(C)C[C@@H]1Oc2ccc(NC(=O)Cn3cnnn3)cc2CC(=O)N([C@@H](C)CO)C[C@H]1C	nt	nt	nt	nt	2.9	nt
COc1ccc(S(=O)(=O)N[C@@H]2C=C[C@@H](CC(=O)NCCc3ccccc3)O[C@H]2CO)cc1	nt	nt	nt	nt	-10.0	nt
CCCNC(=O)[C@@H]1[C@@H](CO)[C@@H]2Cn3c(ccc(-c4ccc(F)cc4)c3=O)[C@H]1N2C	nt	nt	nt	nt	15.1	nt
Cc1ccc(C)c(N2CCN(C(=O)c3ccc4nc(-c5ccco5)c(-c5ccco5)nc4c3)CC2)c1	-18.5	14.9	8.7	33.7	nt	-1.9
O=C1O[C@@H](c2ccccc2)[C@@H](c2ccccc2)N2[C@@H](c3ccccc3OCCO)[C@]3(C(=O)Nc4ccc(C#CC5=CCCCC5)cc43)[C@@H](C(=O)N3CCCCCCC3)[C@H]12	nt	nt	nt	nt	-5.2	nt
COc1ccc(C[C@@H]2CN3C(=NC[C@@H]3Cc3ccc(O)cc3)N2C[C@H](C)NC(=O)CCC2CCCCC2)cc1	-5.8	-14.9	-2.7	68.0*	nt	-16.8
CCOC(=O)N1CCC(N2C(=O)c3ccccc3C2Nc2cc(Cl)c(OC)cc2OC)CC1 (centres undefined)	20.2	6.2	75.0*	13.7	4.2	-8.2
CCCNC(=O)c1ccc(N2CCC3(CC2)CC(c2cccc(Br)c2)=NO3)c(NC(=O)c2ccc(Cl)c([N+](=O)[O-])c2)c1	8.9	11.9	2.0	73.4*	11.2	44.2
Cc1noc(C)c1NC(=O)Nc1ccc2c(c1)C(=O)N([C@@H](C)CO)C[C@@H](C)[C@H](CN(C)S(=O)(=O)c1c(C)noc1C)OCCCC[C@@H](C)O2	nt	nt	nt	nt	-2.9	nt
C#CCOCCOCCOCCNc1nc(N2CCN(C(=O)CCCCCCCCCCNC(=O)[C@H]([C@@H](C)CC)n3cc(CCCCCN)nn3)CC2)nc(N2CCN(C(=O)CCCCCCCCCCNC(=O)[C@H]([C@@H](C)CC)n3cc(CCCCN=C(N)N)nn3)CC2)n1	37.0	-4.3	9.5	71.0*	nt	98.7*
O=C(CCCc1ccccc1)c1ccc2c(c1)OCCO2	52.1	66.5*	61.2*	87.2*	nt	77.4*
Cn1cnc(CCNC(=O)C[C@H]2CC[C@@H]3[C@H](COC[C@@H](O)CN3C(=O)Nc3ccc(F)cc3)O2)c1	nt	nt	nt	nt	-7.5	nt
CS(=O)(=O)c1ccc(C(=O)OCC(=O)N2CCOCC2)cc1[N+](=O)[O-]	95.2*	5.8	nt	0.2	-0.7	nt
SMILES	Shn3 3UTR inh	HIF-2a block	LMP1 NFkB inh	Peg3 prom inh	PAX8 inh HTS	TRPM1 prom inh
CCC(=O)N1c2ccc(S(=O)(=O)CCC(=O)N3CCn4c3nc3ccccc34)cc2CC1C (centres undefined)	12.1	17.2	12.8	21.1	106.1*	20.7
C[C@@H]1CCCCO[C@@H](CN(C)C(=O)Cc2ccccc2)[C@H](C)CN([C@@H](C)CO)C(=O)c2cc(NC(=O)Nc3ccc(C(F)(F)F)cc3)ccc2O1	nt	nt	nt	nt	71.1*	nt
COc1cccc(/C=C2/Sc3ccc(C(=O)NCCN4CCCCCC4)cc3NC2=O)c1	-11.9	14.7	-18.9	100.3*	97.5*	74.5*
CN1CCN(c2cc3c(c4c2[nH]c2ccccc24)C(=O)CC(C)(C)C3)CC1	-3.4	-28.8	-22.1	107.2*	17.9	4.8
CCn1c2ccccc2c2cc(NC(=O)c3cc(OC)cc(OC)c3)ccc21	8.9	24.0	-7.9	-4.4	96.3*	45.7
C[C@@H]1CN([C@@H](C)CO)C(=O)c2cccc(N(C)C)c2O[C@@H]1CN(C)Cc1ccccc1	nt	nt	nt	nt	-12.9	nt
CC(C)NC(=O)Nc1ccc2c(c1)C(=O)N([C@H](C)CO)C[C@@H](C)[C@H](CN(C)S(C)(=O)=O)OCCCC[C@@H](C)O2	nt	nt	nt	nt	12.0	nt
Cc1ccc(N(C)S(=O)(=O)c2cccc(C(=O)OCC(=O)c3c(N)n(C)c(=O)n(C)c3=O)c2)cc1	35.3	16.1	11.1	32.1	-0.5	16.1
COCC(=O)N1CC(=O)N2[C@H](CO)[C@@H](c3ccc(C#CC4CC4)cc3)[C@H]2C1	nt	nt	nt	nt	-5.3	nt
CN(C)CCN(C(=O)c1ccc(S(=O)(=O)N(C)c2ccccc2)cc1)c1nc2cc3c(cc2s1)OCCO3	-51.7	-159.3	-14.5	-133.4	-77.9	-46.3
C[C@@H]1CN([C@@H](C)CO)C(=O)Cc2cc(NC(=O)Nc3ccc(C(F)(F)F)cc3)ccc2O[C@H]1CN(C)C(=O)Nc1ccc(C(F)(F)F)cc1	nt	nt	nt	nt	78.3*	nt
COC(=O)[C@]12CCCCC=C1N(Cc1ccc(Cl)cc1Cl)C(=O)[C@H](CC(=O)N1CCN(C(=O)c3ccco3)CC1)C2	nt	-8.2	nt	nt	108.6*	nt
C[C@@H]1CCCCO[C@@H](CN(C)S(=O)(=O)c2ccc(F)cc2)[C@H](C)CN([C@@H](C)CO)C(=O)c2cc(NC(=O)Nc3ccc(F)cc3)ccc2O1	nt	nt	nt	nt	37.6	nt
Cc1ccccc1OCC(O)Cn1c2ccccc2c2ccccc21 (centres undefined)	5.2	-10.4	-5.7	20.1	nt	-9.7
Cc1ccc(NC(=O)c2ccc(CN3CCN(C)CC3)cc2)cc1Nc1nccc(-c2cccnc2)n1	-31.9	-41.9	76.6*	-23.4	-24.4	-19.2
C[C@H]1CCCCO[C@@H](CN(C)Cc2ccc(C(F)(F)F)cc2)[C@@H](C)CN([C@@H](C)CO)C(=O)c2cc(NC(=O)c3ccccc3)ccc2O1	nt	nt	nt	nt	87.3*	nt
CCC(=O)Nc1ccc2c(c1)C(=O)N(C)[C@@H]1CC[C@@H](CC(=O)NCc3ccccc3Cl)O[C@@H]1CO2	nt	nt	nt	nt	7.2	nt
C[C@H](CO)N1C[C@H](C)[C@@H](CN(C)C(=O)C2CCCCC2)OCCCC[C@H](C)Oc2ccc(NS(=O)(=O)c3ccc(Cl)cc3)cc2C1=O	nt	nt	nt	nt	87.7*	nt
C=CC[n+]1c(-c2ccc(Cl)cc2Cl)csc1Nc1ccc(NC(C)=O)cc1	59.9	94.7*	2.3	40.5	14.4	10.0
